Bioassay records from PubChem.
The list is not random: actives were taken first. Their share in the collection is about 3.5%.
BoNT-A LC inh2: inhibitors of Botulinum neurotoxin A light chain protease. multiplex microsphere protease substrate cleavage, flow cytometry. 360,000 tested, 0.17% active. AID 588499. inhibition, % at 10 µM; note: plate controls were buffer without enzyme for full effect and enzyme alone for no effect
BoNT-F LC inh: BoNT F light chain protease inhibition. Multiplex microsphere protease cleavage assay, flow cytometry. 360,000 tested, 0.22% active. inhibition, % at 10 µM; in the data active = inhibition above about 35%, passing the limit was not always enough; inconclusive = no clear call, values can overlap the other calls; note: plate controls were buffer without enzyme for full effect and enzyme alone for no effect
Anthrax LF inh2: inhibitors of Bacillus anthracis lethal factor protease | AID 588501 | inhibition, % at 10 µM | multiplex microsphere protease cleavage assay, LF | 360,000 tested, 0.12% active | P15917; note: plate controls were buffer without enzyme for full effect and enzyme alone for no effect
Target sequence (P15917 whole entry, looked up): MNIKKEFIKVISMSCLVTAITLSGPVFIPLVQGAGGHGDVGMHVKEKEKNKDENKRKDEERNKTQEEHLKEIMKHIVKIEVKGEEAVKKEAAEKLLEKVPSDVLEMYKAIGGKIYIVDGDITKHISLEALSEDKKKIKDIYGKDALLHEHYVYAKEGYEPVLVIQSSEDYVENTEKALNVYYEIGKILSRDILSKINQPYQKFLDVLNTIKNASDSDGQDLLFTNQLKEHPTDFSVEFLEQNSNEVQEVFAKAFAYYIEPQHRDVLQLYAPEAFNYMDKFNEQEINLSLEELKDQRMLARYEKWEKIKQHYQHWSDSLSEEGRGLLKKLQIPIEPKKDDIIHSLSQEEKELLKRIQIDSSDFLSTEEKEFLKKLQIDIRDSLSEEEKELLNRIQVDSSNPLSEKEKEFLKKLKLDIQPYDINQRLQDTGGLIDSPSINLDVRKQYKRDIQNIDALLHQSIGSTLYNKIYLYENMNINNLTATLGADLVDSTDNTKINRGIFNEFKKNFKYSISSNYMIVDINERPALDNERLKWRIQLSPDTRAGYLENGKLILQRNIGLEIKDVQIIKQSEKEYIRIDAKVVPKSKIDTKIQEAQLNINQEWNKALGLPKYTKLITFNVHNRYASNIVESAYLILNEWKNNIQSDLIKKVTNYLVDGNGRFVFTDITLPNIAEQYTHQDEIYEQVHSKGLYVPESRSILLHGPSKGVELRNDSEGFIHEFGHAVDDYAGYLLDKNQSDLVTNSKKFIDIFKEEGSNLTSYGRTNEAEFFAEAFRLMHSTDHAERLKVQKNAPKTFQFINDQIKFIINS
BJeLR viability: kills HRASV12-expressing BJeLR cells; BJeLR (HRASV12) viability, CellTiter-Glo ATP luminescence, 48 h; inhibition, % (no concentration beside the values); 300,000 tested, 0.17% active; in the data active = inhibition above about 50%; inconclusive = no clear call, values can overlap the other calls
Autofluor counter: flagged as autofluorescent in microsphere protease counterscreen | compound autofluorescence counterscreen, microsphere flow cytometry; hits give high values | fluorescence intensity (concentration not given with the values) | 360,000 tested, 3.1% active | AID 624483; in the data active = fluorescence intensity above about 16000; inconclusive = no clear call, values can overlap the other calls
Numbers without * were called inactive; ? = inconclusive; nt = no result shown; ! = not confirmed by another sample. Cut-off read from the data, not from the text of the source, unless noted: active = inhibition above about 30%; inconclusive = no clear call, values can overlap the other calls; inactive = below that.

SMILES	BoNT-A LC inh2	BoNT-F LC inh	Anthrax LF inh2	BJeLR viability	Autofluor counter
COc1ccc(-[n+]2c(-c3ccccc3)cc(-c3ccc(C)cc3)cc2-c2ccccc2)cc1	1.1	6.8	-3.3	71.8*	3835
CC(Nc1cc(N2CCN(C(=O)C(C)(C)C)CC2)ccc1[N+](=O)[O-])c1ccccc1 (configuration not stated)	-2.0	-6.2	-11.4	-3.0	23558*
CC(C)C(C)NC(=O)CSc1nnc(-c2c[nH]c3ccccc23)o1 (configuration not stated)	-0.1	2.5	-1.1	5.1	3300
Cc1cccc(C)c1NC(=O)CSc1nnc(-c2ccco2)n1N	1.2	0.2	0.4	-1.9	21789*
Cc1cc(C(=O)N2CCC2(C)C(=O)NS(=O)(=O)c2ccccc2Cl)nn1C (configuration not stated)	-0.2	-1.4	-5.2	nt	3793
Cc1ccc(CC(=O)NCCN2CCOCC2)cc1	2.3	35.8*	2.6	-13.4	3023
Nn1c(COc2ccccc2)nnc1SC(F)F	-0.3	-2.2	-2.8	20.8	23749*
CC(C)(C)c1ccc(-c2nnc(SCC(=O)NC3CC3)o2)cc1	-0.2	1.6	-4.1	nt	2854
COc1ccc(S(=O)(=O)NC(C)C(=O)Nc2ccccc2)cc1Cl (configuration not stated)	-1.6	0.0	2.5	-4.7	6053
NS(=O)(=O)c1ccc(CCNC(=O)C2CCCCN2S(=O)(=O)c2ccccc2)cc1 (configuration not stated)	1.6	0.4	-17.4	0.9	21340*
COc1cc(C(=O)N2CCN(C(=O)C(Cc3cc(C)ccc3C)NC(C)=O)CC2)cc(OC)c1OC (configuration not stated)	2.8	1.2	-2.8	2.0	22028*
COC(=O)c1ccc(NC(=O)C[n+]2ccccc2C)cc1	-1.0	-32.3	5.3	-2.6	4007
CC(C)NC(=O)c1ccccc1NC(=O)c1ccccc1N(C)S(C)(=O)=O	-3.5	-35.7	-4.1	-14.3	9623
CSc1ccccc1NC(=O)c1ccccc1N(C)S(C)(=O)=O	-1.8	-4.7	-5.1	-5.0	22950*
CN1CCN(Cc2cccc(Oc3ccccc3)c2)CC1	1.2	5.2	-4.4	-8.7	9643
Cc1ccc(N2C3=C(C(=O)CC(C)(C)C3)C(c3cn(C)nc3C)C3=C2CC(C)(C)CC3=O)cc1	29.1	-14.5	12.4	-2.0	20845*
O=C(Cn1nc(-c2ccccc2)ccc1=O)NCCCN1CCOCC1	0.1	-8.5	-4.2	7.9	5185
Cn1c(=O)cc(OCCCC(=O)Nc2cccnc2)c2ccccc21	-1.8	-2.0	-2.2	-9.9	23694*
O=C(NC(c1ccccc1)c1ccsc1)C1CCN(CCOc2ccc(Cl)cc2Cl)CC1 (configuration not stated)	0.1	-7.2	-12.8	nt	2883
COc1cc(Cl)c(C)cc1NC(=O)CCCN1C(=O)CCC1=O	0.7	-1.5	-2.8	6.1	19155*
c1ccc(Cc2nnc3sc(-c4cccs4)nn23)cc1	0.9	7.4	3.4	-20.6	7931
CCn1c(SCC(=O)Nc2nc3ccc(OC)cc3s2)nc2c1c(=O)n(C)c(=O)n2C	4.6	4.3	-5.0	4.1	21795*
C[C@@H]1CN([C@@H](C)CO)C(=O)CCCn2cc(nn2)CO[C@H]1CN(C)S(=O)(=O)c1ccc(Cl)cc1	-0.3	-2.1	-8.1	nt	2924
CC1=NN(C(=O)c2cccc(Cn3nc(C)c([N+](=O)[O-])c3C)c2)C(O)(C(F)(F)F)C1 (configuration not stated)	-3.9	-6.6	-0.3	-5.6	24994*
CCC(C)NC(=O)CCNS(=O)(=O)c1ccc(Br)cc1 (configuration not stated)	3.5	2.1	-3.9	6.6	21722*
SMILES	BoNT-A LC inh2	BoNT-F LC inh	Anthrax LF inh2	BJeLR viability	Autofluor counter
Cn1nc(C(F)(F)F)c(C(=O)Nc2ccc(F)cc2)c1Cl	0.4	2.2	10.3	-6.0	4579
Cc1ccc(-c2nc3sc4c(N)ncnc4c3c3c2CCCC3)cc1	-0.3	0.7	-2.4	5.7	22379*
Cc1ccc2[nH]c(=O)c(C(c3nnnn3CC3CCCO3)N3CCOCC3)cc2c1 (configuration not stated)	0.6	4.6	-1.4	-9.8	?
CC(=O)Cc1nsc(NC(=O)c2cc(-c3ccc(Cl)c(Cl)c3)oc2C)n1	-3.2	-4.3	-3.4	4.1	23305*
COC(=O)c1ccccc1OP1(=O)COc2ccccc2OC1	?	-3.4	-1.2	7.8	22712*
O=C(c1nn2cccnc2c1Cl)N1CCN(c2ccccc2)CC1	0.1	6.2	0.0	nt	4170
O=C1/C(=C/c2cccc([N+](=O)[O-])c2)CCc2ccccc21	1.8	15.7	-3.7	12.7	2014
CCCCN1CNC(=S)N(c2cc(C)ccc2C)C1	0.1	-1.6	-0.3	-12.8	21773*
NS(=O)(=O)c1ccc(Sc2ccc3ccccc3c2)nc1	-3.2	7.2	-10.7	-3.2	2937
Cc1cc(=O)oc2c3c(cc(OCC(=O)NC(C)C)c12)OC(C)(C)CC3	-2.2	5.6	4.1	-5.1	3135
CCOc1ccc2nc(NC(=O)CSc3nc4c(c(=O)n(C)c(=O)n4C)n3C(C)C)sc2c1	-0.5	4.0	-0.9	-9.9	5932
Cc1ccc(S(=O)(=O)N2C[C@H]3N(C(=O)OC(C)C)N(C(=O)OC(C)C)C[C@H](OC(=O)Nc4c(C)noc4C)[C@@]3(O)C2)cc1	-0.3	0.6	-0.5	nt	3330
COc1ccc(-n2nc3c(N4CCC(C(=O)NCc5ccccc5C)CC4)nnc(C)c3c2C)cc1	3.0	22.4	6.8	-10.6	8875
C=CCn1c(=O)c2ccccc2n2c(SCC(=O)/C(C#N)=C(\C)N)nnc12	?	-2.0	-0.4	1.5	24633*!
Cn1c(=O)c2c(n(C)c1=O)n(C)c(=O)n2C	-0.5	-9.3	6.4	nt	5510
Nc1nc2cc3c(cc2cc1C(=O)NCc1ccc(F)cc1)OCO3	0.6	3.1	1.9	nt	6320
O=C(NCc1ccccc1)c1cc(-c2cccs2)on1	5.1	6.9	-8.8	-5.6	18644*
CC(=O)c1cc2c(cc1NS(=O)(=O)c1ccccc1)OCO2	-4.7	-8.1	-7.0	3.4	20902*
CC(C)(C)C(=O)COC(=O)CCc1nc2ccccc2[nH]c1=O	-0.3	-7.8	2.4	2.0	3642
Cc1ccc(CS(=O)(=O)CCC(=O)NCCN(C)Cc2ccccc2)cc1	-0.1	-0.7	-1.0	-8.9	23874*
CC1(C(=O)Nc2ccc3c(c2)OCO3)CCN1C(=O)C1CCCCC1 (configuration not stated)	-0.4	-1.3	-1.3	nt	3745
Cc1ccc(SCc2nc3ccccc3n2CC(=O)Nc2c(C)cccc2C)cc1	0.8	4.6	3.0	-0.1	22196*
Cn1nc(C(=O)NC2CCCc3ccccc32)ccc1=O (configuration not stated)	-0.6	-2.5	0.8	-2.2	2731
CCCC(=O)n1nc(-c2ccc(C)cc2)nc1NCc1ccco1	-0.3	-1.3	-6.7	-0.9	3879
Cc1cc(NC(=O)c2ccc(NC(=O)CC(C)C)cc2)no1	4.7	9.3	-4.2	-2.4	19975*
CCOC1=C2[C@@H](CN(S(=O)(=O)c3ccc(C)cc3)[C@H]2c2cccc3ccccc23)[C@H]2C(=O)N(C3CCCCC3)C(=O)[C@H]2C1	-0.7	-0.5	-0.3	nt	6183
CC(C)(C)NC(=O)C(c1ccccc1)N(C(=O)c1ccco1)C1CC1 (configuration not stated)	?	1.9	-5.2	-1.3	21553*
c1ccc(CN2CN=C(Nc3nc4ccccc4s3)NC2)cc1	-0.5	0.5	-2.5	-2.1	16724*
Cc1cc2ccccc2c(=O)n1CC(=O)NCC(=O)N1CCN(c2cccc(Cl)c2)CC1	?	-0.9	-3.3	-4.1	20243*
